Reference: PubChem BioAssay AID1159580 (chemical genetic matrix, 2015)
The whole screen tested about 5,500 compounds, of which about 2,000 (36%) were called active. Another 18% or so got no clear call; they are omitted. Rule as the data show it: active = normalized growth mostly below about 0.91 (no sharp cut-off); inconclusive = no clear call, values can overlap the other calls; inactive = mostly above about 0.92. This is one part of the list.

Test: chemical genetic growth profiling, strain panel (AID 1159580);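 also: tested at 20 µM; growth read once vehicle control cultures reached saturation at 30 °C; 1 = growth at the plate median or of vehicle wells; lower values mean less growth of the strain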
Conditions: growth OD

Measured: normalized growth

CN(C)CC[C@H](c1ccc(Cl)cc1)c1ccccn1
inactive: S. cerevisiae deletion strains, locus YJR075W, strain HOC1, active compounds read low 0.994 | S. cerevisiae deletion strains, locus YKL009W, strain mrt4, active compounds read low 1.01 | S. cerevisiae deletion strains, locus YKL068W, active compounds read low 0.997 | S. cerevisiae deletion strains, locus YKL085W, strain MDH1 (second series), active compounds read low 0.995 | S. cerevisiae deletion strains, locus YKL085W, strain MDH1, active compounds read low 0.995 | S. cerevisiae deletion strains, locus YKL160W, strain elf1, active compounds read low 0.994 | S. cerevisiae deletion strains, locus YKL190W, strain CNB1, active compounds read low 1 | S. cerevisiae deletion strains, locus YKR001C, strain vps1, active compounds read low 0.989 | S. cerevisiae deletion strains, locus YKR026C, strain gcn3, active compounds read low 1 | S. cerevisiae deletion strains, locus YKR091W, strain srl3, active compounds read low 1.01 | S. cerevisiae deletion strains, locus YLL001W, strain dnm1, active compounds read low 0.991 | S. cerevisiae deletion strains, locus YLL026W, active compounds read low 0.997 | S. cerevisiae deletion strains, locus YLL041C, strain sdh2, active compounds read low 0.992 | S. cerevisiae deletion strains, locus YLR027C, strain aat2, active compounds read low 1 | S. cerevisiae deletion strains, locus YLR039C, strain RIC1, active compounds read low 1.04 | S. cerevisiae deletion strains, locus YLR058C, strain SHM2, active compounds read low 1 | S. cerevisiae deletion strains, locus YLR102C, strain apc9, active compounds read low 0.989 | S. cerevisiae deletion strains, locus YLR113W, strain HOG1, active compounds read low 1.02 | S. cerevisiae deletion strains, locus YLR221C, strain rsa3, active compounds read low 1.01 | S. cerevisiae deletion strains, locus YLR258W, strain gsy2, active compounds read low 0.993 | S. cerevisiae deletion strains, locus YLR262C, strain YPT6 (second series), active compounds read low 1.01 | S. cerevisiae deletion strains, locus YLR262C, strain YPT6, active compounds read low 1 | S. cerevisiae deletion strains, locus YLR268W, strain sec22, active compounds read low 0.965 | S. cerevisiae deletion strains, locus YLR320W, strain mms22, active compounds read low 0.997 | S. cerevisiae deletion strains, locus YLR330W, strain CHS5, active compounds read low 1.01 | S. cerevisiae deletion strains, locus YLR342W, strain FKS1 (second series), active compounds read low 1.02 | S. cerevisiae deletion strains, locus YLR342W, strain FKS1, active compounds read low 1 | S. cerevisiae deletion strains, locus YLR357W, strain rsc2, active compounds read low 0.959 | S. cerevisiae deletion strains, locus YLR370C, strain arc18, active compounds read low 1 | S. cerevisiae deletion strains, locus YLR371W, strain rom2, active compounds read low 0.991 | S. cerevisiae deletion strains, locus YLR384C, strain iki3, active compounds read low 0.996 | S. cerevisiae deletion strains, locus YLR418C, strain cdc73, active compounds read low 0.994 | S. cerevisiae deletion strains, locus YML016C, strain PPZ1, active compounds read low 1 | S. cerevisiae deletion strains, locus YML032C, strain rad52, active compounds read low 0.966 | S. cerevisiae deletion strains, locus YML120C, strain ndi1, active compounds read low 1.01 | S. cerevisiae deletion strains, locus YML124C, strain tub3, active compounds read low 0.994 | S. cerevisiae deletion strains, locus YMR058W, strain fet3, active compounds read low 1 | S. cerevisiae deletion strains, locus YMR078C, strain ctf18, active compounds read low 0.993 | S. cerevisiae deletion strains, locus YMR125W, strain sto1, active compounds read low 0.997 | S. cerevisiae deletion strains, locus YMR129W, active compounds read low 1 | S. cerevisiae deletion strains, locus YMR205C, strain PFK2, active compounds read low 1.02 | S. cerevisiae deletion strains, locus YMR223W, strain ubp8, active compounds read low 1.01 | S. cerevisiae deletion strains, locus YMR231W, strain pep5, active compounds read low 0.993 | S. cerevisiae deletion strains, locus YMR263W, strain SAP30, active compounds read low 1.02 | S. cerevisiae deletion strains, locus YMR307W, strain GAS1, active compounds read low 0.99 | S. cerevisiae deletion strains, locus YNL067W, strain RPL9B, active compounds read low 0.999 | S. cerevisiae deletion strains, locus YNL071W, strain lat1, active compounds read low 0.998 | S. cerevisiae deletion strains, locus YNL128W, strain TEP1, active compounds read low 1.01 | S. cerevisiae deletion strains, locus YNL153C, strain GIM3, active compounds read low 0.992 | S. cerevisiae deletion strains, locus YNL183C, strain NPR1, active compounds read low 0.956 | S. cerevisiae deletion strains, locus YNL209W, strain ssb2, active compounds read low 1 | S. cerevisiae deletion strains, locus YNL233W, strain BNI4, active compounds read low 1.01 | S. cerevisiae deletion strains, locus YNL248C, strain rpa49, active compounds read low 0.945 | S. cerevisiae deletion strains, locus YNL250W, strain rad50, active compounds read low 0.977 | S. cerevisiae deletion strains, locus YNL271C, strain bni1, active compounds read low 0.988 | S. cerevisiae deletion strains, locus YNL298W, strain CLA4, active compounds read low 0.996 | S. cerevisiae deletion strains, locus YNL307C, strain MCK1, active compounds read low 1 | S. cerevisiae deletion strains, locus YNL322C, strain KRE1 (second series), active compounds read low 1.02 | S. cerevisiae deletion strains, locus YNL322C, strain KRE1, active compounds read low 1 | S. cerevisiae deletion strains, locus YNR049C, strain mso1, active compounds read low 0.996 | S. cerevisiae deletion strains, locus YNR052C, strain pop2, active compounds read low 0.989 | S. cerevisiae deletion strains, locus YOL006C, strain TOP1, active compounds read low 1 | S. cerevisiae deletion strains, locus YOL012C, strain htz1 0.629 | S. cerevisiae deletion strains, locus YOL147C, strain pex11, active compounds read low 0.991 | S. cerevisiae deletion strains, locus YOR001W, strain rrp6, active compounds read low 0.987 | S. cerevisiae deletion strains, locus YOR061W, strain CKA2, active compounds read low 1.01 | S. cerevisiae deletion strains, locus YOR069W, strain VPS5, active compounds read low 1 | S. cerevisiae deletion strains, locus YOR070C, strain gyp1, active compounds read low 0.997 | S. cerevisiae deletion strains, locus YOR080W, strain dia2, active compounds read low 0.997 | S. cerevisiae deletion strains, locus YOR083W, strain WHI5, active compounds read low 0.997 | S. cerevisiae deletion strains, locus YOR106W, strain vam3, active compounds read low 1.01 | S. cerevisiae deletion strains, locus YOR136W, strain idh2, active compounds read low 0.992 | S. cerevisiae deletion strains, locus YOR144C, strain elg1, active compounds read low 0.988 | S. cerevisiae deletion strains, locus YOR184W, strain ser1, active compounds read low 1.02 | S. cerevisiae deletion strains, locus YOR231W, strain MKK1, active compounds read low 0.998 | S. cerevisiae deletion strains, locus YOR265W, strain rbl2, active compounds read low 1 | S. cerevisiae deletion strains, locus YOR270C, strain vph1, active compounds read low 1.01 | S. cerevisiae deletion strains, locus YOR290C, strain snf2, active compounds read low 0.998 | S. cerevisiae deletion strains, locus YOR316C, strain cot1, active compounds read low 0.995 | S. cerevisiae deletion strains, locus YPL051W, strain arl3, active compounds read low 1.01 | S. cerevisiae deletion strains, locus YPL055C, strain LGE1, active compounds read low 1.02 | S. cerevisiae deletion strains, locus YPL078C, strain atp4, active compounds read low 0.989 | S. cerevisiae deletion strains, locus YPL106C, strain sse1, active compounds read low 1.01 | S. cerevisiae deletion strains, locus YPL240C, strain hsp82, active compounds read low 0.997 | S. cerevisiae deletion strains, locus YPL241C, strain CIN2, active compounds read low 1 | S. cerevisiae deletion strains, locus YPL256C, strain CLN2, active compounds read low 0.985 | S. cerevisiae deletion strains, locus YPR119W, strain clb2, active compounds read low 0.989 | S. cerevisiae deletion strains, locus YPR141C, strain kar3, active compounds read low 0.98 | S. cerevisiae deletion strains, locus YPR163C, strain tif3, active compounds read low 0.992 | S. cerevisiae deletion strains, locus YPR167C, strain met16, active compounds read low 0.994 | S. cerevisiae deletion strains, strain wtn01, active compounds read low 0.995 | S. cerevisiae strains, strain wild type, active compounds read low 1.01
